Assay outcomes from PubChem.
Only some compounds are listed: those with a hit (about 1.2% of all), similar ones and a draw of the others.
UGM FP inh = Mtb UDP-galactopyranose mutase inhibition. P9WIQ1. purified UGM, fluorescence polarization probe displacement. inhibition, % at 10 µM. 0.06% of 320,000 active. AID 504406; in the data active = inhibition above about 10%, passing the limit was not always enough
Target sequence (P9WIQ1 whole entry, looked up): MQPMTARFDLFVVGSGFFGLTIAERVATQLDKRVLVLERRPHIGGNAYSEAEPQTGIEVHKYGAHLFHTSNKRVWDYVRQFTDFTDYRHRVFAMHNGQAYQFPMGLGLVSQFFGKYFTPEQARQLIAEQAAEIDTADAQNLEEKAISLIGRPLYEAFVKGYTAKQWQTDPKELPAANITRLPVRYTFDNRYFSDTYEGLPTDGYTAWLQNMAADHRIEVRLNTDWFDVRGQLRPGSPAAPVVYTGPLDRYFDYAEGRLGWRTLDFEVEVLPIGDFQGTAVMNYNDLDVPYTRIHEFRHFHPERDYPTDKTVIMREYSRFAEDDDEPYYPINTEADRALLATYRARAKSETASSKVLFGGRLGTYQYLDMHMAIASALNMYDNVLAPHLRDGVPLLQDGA
Rv3671c protease = Rv3671c (M. tuberculosis) protease inhibition | P9WHR9 | 0.048% of 320,000 active | inhibition, % at 5.96 µM | AID 2606; in the data active = inhibition above about 38%;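 also: extracellular domain of Rv3671c used as enzyme; 0% = enzyme with DMSO and 100% = no enzyme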
CCHFV vOTU inh = CCHFV vOTU protease inhibition; Pep-AMC fluorescence; inhibition, % at 11.5 µM; 0.55% of 370,000 active; in the data active = inhibition above about 30%; also: 0% = vehicle wells with enzyme and 100% = no enzyme wells
RecA splice inh = Mtb RecA intein splicing inhibition | 0.75% of 290,000 active | cell-free RecA intein splicing, fluorescence | inhibition, % (test concentration not listed) | P9WHJ3; in the data active = inhibition above about 30%;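 also: 0% = vehicle wells and 100% = reference inhibitor control wells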
Mtb bLac sens = beta-lactam sensitization of Mtb H37Rv. M. tuberculosis H37Rv growth with meropenem, percent inhibition. inhibition, % at 25 µM. 0.27% of 330,000 active; call rule not given here;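 also: growth measured after seven days incubation then overnight dye step; 0% = bacteria only wells and 100% = bacteria with antibiotic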
Numbers without * were called inactive.

For CCOC(=O)[C@@]12CCCC=C1N(CCc1ccc(Cl)cc1)C(=O)[C@H]2CC(=O)NCc1cccc2ccccc12 the results were CCHFV vOTU inh 16.
O=[N+]([O-])c1ccc(N2CCOCC2)c2ccncc12 was read as UGM FP inh -1, Rv3671c protease -4, CCHFV vOTU inh 5, RecA splice inh 30* and Mtb bLac sens 3.
Screening CCCCCCN1C=CC=C/C1=C\C=C(C#N)C#N returned UGM FP inh 16*, Rv3671c protease 2, CCHFV vOTU inh 7 and Mtb bLac sens 19.
Screening CN1CCc2cc3c(c4c2[C@H]1[C@H](O)c1ccccc1-4)OCO3 returned UGM FP inh 2, Rv3671c protease -93, CCHFV vOTU inh 37*, RecA splice inh -10 and Mtb bLac sens 100.
O=C(/C=C/c1ccco1)c1ccc(NC(=O)C23CC4CC(CC(C4)C2)C3)cc1 was read as UGM FP inh 4, Rv3671c protease -56, CCHFV vOTU inh 11, RecA splice inh 34* and Mtb bLac sens 100.
For CN(Cc1ccc(Cl)s1)C(=O)CCl the results were UGM FP inh 0, Rv3671c protease 3, CCHFV vOTU inh 2, RecA splice inh 43* and Mtb bLac sens 100.
For COc1ccc2c(c1)CO[C@H]([C@H](O)CO)[C@H]2/C=C/c1ccccc1 the results were CCHFV vOTU inh -11.
Cc1ccc2c(c1)C1CS(=O)(=O)N(C3CCCC3)C(=O)N1C2 (stereo unspecified) was read as CCHFV vOTU inh -1.
CC(=O)N[C@@H]1C[C@@H]2O[C@H](CO)CC[C@@H]2O[C@@H]1CCc1ccc(-c2ccc(F)cc2)cc1 was read as CCHFV vOTU inh 6.
For Oc1[nH]c2ccc(Br)cc2c1N=Nc1ccc(F)cc1 the results were UGM FP inh 18*, Rv3671c protease -1, CCHFV vOTU inh -2, RecA splice inh -10 and Mtb bLac sens 42.
For CCCCCCCC/C=C\CCCCCCCC(=O)NCCO the results were UGM FP inh 5, Rv3671c protease -2, CCHFV vOTU inh 4 and Mtb bLac sens 1.
COC(=O)[C@]12C[C@H](CC(=O)N3CCCC3)C(=O)N(Cc3ccc(Cl)cc3Cl)C1=C[C@H](COCc1ccccc1)O[C@@H]2C was read as CCHFV vOTU inh 2.
COC(=O)Nc1ccc([N+](=O)[O-])cc1OC was read as UGM FP inh -1, Rv3671c protease 0, CCHFV vOTU inh 9, RecA splice inh -1 and Mtb bLac sens -2.
For COC(=O)[C@@]12CCCCC3=C1N(CCC3)C(=O)[C@H]2CC(=O)NCc1ccc(C)o1 the results were CCHFV vOTU inh -10.
`CC1=NNC(=O)C1C(c1cccc(O)c1)C(C#N)C#N` (stereo unspecified) gave UGM FP inh -2, Rv3671c protease -5, CCHFV vOTU inh 0, RecA splice inh 60* and Mtb bLac sens 2.
O=C(OCCN1C(=O)c2cccc3c(N4CCOCC4)ccc(c23)C1=O)c1cccc(Cl)c1 was read as UGM FP inh 25*, Rv3671c protease -23, RecA splice inh -110 and Mtb bLac sens -2.
`Nc1c(C(=O)Nc2ccccc2F)sc2nc(Cc3ccccc3)cc(C(F)(F)F)c12` gave UGM FP inh 26*, Rv3671c protease 6, CCHFV vOTU inh -9, RecA splice inh -16 and Mtb bLac sens 3.
`Cc1occc1-c1nnc(SCC(=O)Nc2ccccn2)n1-c1ccccc1` gave CCHFV vOTU inh -3.
CCCCCC[C@@H](CC)CN(C(=O)Oc1ccccc1)c1ccccc1 was read as CCHFV vOTU inh 14.
`Cc1n[nH]c(C)c1N1C(=O)c2cccc3c(N4CCCCCC4)ccc(c23)C1=O` gave UGM FP inh 14*, Rv3671c protease 19, CCHFV vOTU inh 12, RecA splice inh -70 and Mtb bLac sens 68.
Screening CCCCc1ccc(/C=C2\C(=O)c3ccccc3C(O)=C2C(=O)OCC)cc1 returned UGM FP inh 1, Rv3671c protease -82, RecA splice inh 35* and Mtb bLac sens 6.
`Cc1ccccc1CN1CCCCC(NC(=O)Nc2ccccc2)C1=O` (stereo unspecified) gave CCHFV vOTU inh 5.
Screening CCc1[nH]nc2c1C(c1cccc(OC(=O)N3CCOCC3)c1)C(C#N)=C(N)O2 (stereo unspecified) returned UGM FP inh 4, Rv3671c protease -3, CCHFV vOTU inh -16, RecA splice inh 69* and Mtb bLac sens 11.
`Cc1cc2nc3ccc(=[N+](C)C)cc-3sc2cc1N` gave RecA splice inh 31*.
Screening Nc1nc(CCl)nc(Nc2ccc3ccccc3c2)n1 returned CCHFV vOTU inh 10 and RecA splice inh 46*.
Screening CC(C)C[C@H](N)c1nnc(S(=O)(=O)Cc2ccc(F)cc2)o1 returned UGM FP inh -1, Rv3671c protease -1, RecA splice inh 34* and Mtb bLac sens 38.
`Cc1ccc(NS(=O)(=O)c2cc(Br)cnc2N)c(Cl)c1` gave UGM FP inh 2, Rv3671c protease -7, CCHFV vOTU inh 16, RecA splice inh 0 and Mtb bLac sens -2.
Screening COC(=O)[C@]12C[C@H](CC(=O)N3CCCC3)C(=O)N(CCC3=CCCCC3)C1=C[C@H](C(C)C)O[C@@H]2C1CC1 returned CCHFV vOTU inh 11.
`CCCCCCCCN1C(=O)[C@@H](CC(=O)NCc2ccc(OC)c(OC)c2)C[C@@]2(C(=O)OC)C1=C[C@H](COCc1ccccc1)O[C@@H]2C` gave CCHFV vOTU inh 9.
`O=S1(=O)CC(N2CCCC2)CN1` (stereo unspecified) gave CCHFV vOTU inh -4.
For CCOC(=O)C(C)Sc1ncnc2c1nnn2-c1ccc(F)cc1 (stereo unspecified) the results were UGM FP inh 2, Rv3671c protease -9, CCHFV vOTU inh -6, RecA splice inh 37* and Mtb bLac sens 99.
CC(=O)NC1=C(Nc2ccc(N(C)C)cc2)C(=O)c2ccccc2C1=O was read as UGM FP inh 0, Rv3671c protease -9, CCHFV vOTU inh 25, RecA splice inh 76* and Mtb bLac sens 10.
CCOC(=O)N1CCN(C(=O)C[C@H]2C(=O)N(CCCOC)C3=CCCC[C@@]32C(=O)OCC)CC1 was read as CCHFV vOTU inh -7.
